Measurements from PubChem BioAssay (EPA / NIEHS).
Active and inactive are the calls of the source. Rule for the calls: active = hit-call score of the fitted dose curve at least 0.9, where 1 is the maximum; inactive = score below 0.9.

Assay: Tanguay_ZF_120hpf_DP24: Oregon State University Tanguay Lab 24 Hour Post-fertilization zebrafish Assay for Delayed Development (AID 2284390)
Method: Tanguay_ZF_120hpf is a whole embryo, multiplexed endpoint assay using zebrafish larvae exposed for 120 hours post fertilization on a 96-well plate.Tanguay_ZF_120hpf_DP24 is […] measured or calculated from the Tanguay_ZF_120hpf assay. It is designed to make measurements of zebrafish development as detected with brightfield microscopy of developing zebrafish embryos.Data from the assay component Tanguay_ZF_120hpf_DP24 was analyzed into 1 assay endpoints. This assay endpoint, Tanguay_ZF_120hpf_DP24, was analyzed in the positive analysis fitting direction relative to DMSO as the negative control and baseline of activity. Using a type of morphology reporter, gain-of-signal activity can be used to understand changes in developmentals as they relate to the whole embryo. To generalize the intended target to other relatable targets, this assay endpoint is annotated to the zebrafish development intended target family, where the subfamily is embryonic morphogenesis.
Zebrafish husbandry: Tropical 5D wild-type adult zebrafish were housed in at an approximate density of 1000 per 100 gallon tank at the Sinnhuber Aquatic Research Laboratory, Oregon State University, Corvallis, OR. Each tank was kept at standard laboratory conditions of 28C on a 14-h light/10-h dark photoperiod in fish water consisting of reverse osmosis water supplemented with a commercially available salt (Instant Ocean). Spawning funnels were placed into the tanks the night prior, and embryos were collected and staged. To increase bioavailability, the chorion was enzymatically removed using pronase (63.6mg/ml, >/= 3.5U/mg, Sigma-Aldrich: P5147) at 4 hours post fertilization (hpf) using a custom automated dechorionator.Chemical exposures: Six hpf dechorionated embryos were placed 1 embryo per well in a 96-well plate prefilled with 90 ul of EM using automated embryo placement systems (AEPS). Ten microliters of each row of dilution plate 2 was added to 2 exposure plates. The final DMSO concentration used was 0.64% (vol/vol). Thirty-two embryos were also exposed to 5uM trimethyltin chloride (positive control). Plates were sealed to prevent evaporation and foil covered to reduce light exposure and kept in a 28C incubator. Embryos were statically exposed until 120 hpf. At 24 hpf, embryos were assessed for photomotor response using a custom photomotor response analysis tool (PRAT) and for developmental toxicity endpoints (MO24: mortality at 24 hpf, DP: developmental progression, SM: spontaneous movement, and NC: notochord distortion). At 120 hpf, locomotor activity was measured using Viewpoint Zebralab and assessed for 13 endpoints. Zebrafish acquisition and analysis program (ZAAP), a custom program designed to inventory, acquire, and manage zebrafish data, was used to collect developmental endpoints as either present or absent (i.e., binary responses were recorded). If mortality occurred for an embryo (at either 24 or 120 hpf), the non-mortality endpoints were not measured.
For `OCC(F)(F)C(F)(F)C(F)(F)CO`, the outcome was “inactive”.
With `O=C(O)CCC(F)(F)C(F)(F)C(F)(F)C(F)(F)C(F)(F)C(F)(F)C(F)(F)F` the outcome was “inactive”.
For `COC(F)(C(F)F)C(F)(F)F` (configuration not stated), the outcome was “inactive”.
In the case of `NC(=O)C(F)(F)C(F)(F)C(F)(F)C(F)(F)C(F)(F)C(F)(F)C(F)(F)F`, the outcome was “inactive”.
For `OCC(F)(F)C(F)(F)C(F)(F)C(F)(F)C(F)(F)C(F)(F)C(F)(F)C(F)(F)CO`, the outcome was “inactive”.
For `NC(O)(C(F)(F)F)C(F)(F)F`, the outcome was “inactive”.
With `CN(C(=O)C(F)(F)C(F)(F)C(F)(F)F)[Si](C)(C)C` the outcome was “inactive”.
For `NS(=O)(=O)C(F)(F)C(F)(F)C(F)(F)C(F)(F)C(F)(F)C(F)(F)F`, the AC50 was 57.6 µM (active).
With `OCC(O)CC(F)(F)C(F)(F)C(F)(F)C(F)(F)F` (configuration not stated) the outcome was “inactive”.
In the case of `CO[Si](C)(CCC(F)(F)C(F)(F)C(F)(F)C(F)(F)C(F)(F)C(F)(F)F)OC`, the outcome was “inactive”.
In the case of `O=C(O)C(F)(F)C(F)(F)C(F)(F)OC(F)(F)F`, the outcome was “inactive”.
With `O=S(=O)(Cl)C(F)(F)C(F)(F)C(F)(F)C(F)(F)C(F)(F)C(F)(F)C(F)(F)C(F)(F)F` the outcome was “inactive”.
With `NC(=O)C(F)(F)C(F)(F)C(F)(F)C(F)(F)C(N)=O` the outcome was “inactive”.
For `O=S(=O)(O)CCC(F)(F)C(F)(F)C(F)(F)C(F)(F)F`, the outcome was “inactive”.
With `OC(O)C(F)(F)C(F)(F)F` the outcome was “inactive”.
With `C=CC(=O)OCC(F)(F)C(F)(F)C(F)(F)C(F)(F)C(F)(F)C(F)(F)C(F)(F)C(F)F` the outcome was “inactive”.
With `OCC(O)CC(F)(F)C(F)(F)C(F)(F)C(F)(F)C(F)(F)C(F)(F)C(F)(F)C(F)(F)F` (configuration not stated) the outcome was “inactive”.
With `NC(=O)C(F)(F)C(F)(F)C(F)(F)C(F)F` the outcome was “inactive”.
For `FC(F)(F)C(F)(F)C(F)(F)CC1CO1` (configuration not stated), the outcome was “inactive”.
For `FC(F)(F)C(F)(F)C(F)(F)C(F)(F)C(F)(F)C(F)(F)CC[Si](Cl)(Cl)Cl`, the outcome was “inactive”.
With `FC(F)(F)C(F)(F)C(F)(F)C(F)(F)C(F)(F)C(F)(F)C(F)(F)CCI` the outcome was “inactive”.
With `CCN(CCO)S(=O)(=O)C(F)(F)C(F)(F)C(F)(F)C(F)(F)C(F)(F)C(F)(F)C(F)(F)C(F)(F)F` the outcome was “inactive”.
For `OCCCC(F)(F)C(F)(F)C(F)(F)C(F)(F)C(F)(F)C(F)(F)C(F)(F)C(F)(F)F`, the outcome was “inactive”.
With `O=C(F)C1(F)C(F)(F)C(F)(F)C(F)(F)C(F)(F)C1(F)F` the outcome was “inactive”.
For `C[Si](Cl)(Cl)CCC(F)(F)C(F)(F)C(F)(F)C(F)(F)C(F)(F)C(F)(F)F`, the outcome was “inactive”.
With `C=CC(=O)OCCC(F)(F)C(F)(F)C(F)(F)C(F)(F)F` the outcome was “inactive”.
With `O=C(O)CCC(F)(F)C(F)(F)C(F)(F)F` the outcome was “inactive”.
With `OCCCCC(F)(F)C(F)(F)C(F)(F)C(F)(F)F` the outcome was “inactive”.
With `CCOC(=O)CC(=O)C(F)(F)C(F)(F)F` the outcome was “inactive”.
For `O=C(O)C(F)(F)C(F)(F)C(F)(F)C(=O)O`, the outcome was “inactive”.
In the case of `OCC(F)(F)C(F)(F)C(F)(F)C(F)(F)C(F)(F)C(F)(F)CO`, the outcome was “inactive”.
With `C=CC(=O)OCC(F)(F)C(F)(F)C(F)(F)COC(=O)C=C` the AC50 was 14.1 µM (active).
In the case of `O=S(=O)(OCC(F)(F)F)C(F)(F)C(F)(F)C(F)(F)C(F)(F)F`, the outcome was “inactive”.
In the case of `CNS(=O)(=O)C(F)(F)C(F)(F)C(F)(F)C(F)(F)C(F)(F)C(F)(F)C(F)(F)C(F)(F)F`, the outcome was “inactive”.
For `NC(=O)C(F)(F)C(F)(F)C(F)(F)F`, the outcome was “inactive”.
For `O=S(=O)(O)CCC(F)(F)C(F)(F)C(F)(F)C(F)(F)C(F)(F)C(F)(F)C(F)(F)C(F)(F)F`, the AC50 was 79.2 µM (active).
With `O=C(O)C(F)(F)C(F)(F)C(F)(F)OC(F)(C(F)(F)F)C(F)(F)F` the outcome was “inactive”.
